Source: the supplement of paper PMC7156485

Key:
Settings in all cases: concentration: 10 µM; 24 h
[1] = tested on: HCC1569; assay: cell number relative to DMSO (% of DMSO); higher = more cells (less growth inhibition / toxicity)
Outline: (§1)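 HCC1569 and TDF cells were seeded at 800 per well in 384-well plates in RPMI with 10% FBS and treated with compounds at 10 µM for 24 h at 37 °C, in triplicate. After fixation in 3.7% formaldehyde, cells were stained with a rabbit anti-H1.0 antibody, an AlexaFluor 647 secondary and DAPI, and six fields per well were imaged at ×10. H1.0 nuclear intensity or cell number is given as percent of the plate control, using the median of replicates, with HCC1569 values smoothed for positional effects.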

[2] = tested on: TDF; assay: as above
Outline: as §1

[3] = tested on: TDF; assay: H1.0 immunofluorescence intensity relative to DMSO (% of DMSO); higher = stronger H1.0 induction, active = 120 or more
Outline: as §1

[4] = tested on: HCC1569; assay: H1.0 immunofluorescence intensity relative to DMSO (% of DMSO); higher = stronger H1.0 induction, active = 140 or more
Outline: as §1
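For H1.0 immunofluorescence intensity relative to DMSO in this document: TDF is a line of transformed human dermal fibroblasts of mesenchymal origin.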
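For cell number relative to DMSO in this document: TDF denotes transformed human dermal fibroblasts of mesenchymal origin.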

SMILES	cell number [1]	cell number [2]	H1.0 immunofluorescence intensity [3]	H1.0 immunofluorescence intensity [4]
CC1=NC(=NNc2cc(S(=O)(=O)[O-])c3cc([N+](=O)[O-])cc(S(=O)(=O)[O-])c3c2)C(COP(=O)([O-])[O-])=C(C=O)C1=O.[Na+].[Na+].[Na+].[Na+] [PPNDS tetrasodium]	104	115	91 (inactive)	100 (inactive)
CCCCCCCCc1ccc(CCC(N)(CO)CO)cc1.Cl	13.6	17.4	210 (active)	173 (active)
CC(C)(C)NCC(O)c1cc(O)cc(O)c1.CC(C)(C)NCC(O)c1cc(O)cc(O)c1.O=S(=O)(O)O (configuration not stated) [Terbutaline hemisulfate]	106	105	92.8 (inactive)	97 (inactive)
CCCCCCCCCCCC=CCCCCCC(=O)O [7(E)-Nonadecenoic acid]	98.7	104	96.9 (inactive)	94.3 (inactive)
CC1CN(c2c(F)c(N)c3c(=O)c(C(=O)O)cn(C4CC4)c3c2F)CC(C)N1 (configuration not stated) [Sparfloxacin]	104	103	95.6 (inactive)	106 (inactive)
CC[N+](CC)(CC)CCOc1cccc(OCC[N+](CC)(CC)CC)c1OCC[N+](CC)(CC)CC [Gallamine]	101	107	93.8 (inactive)	104 (inactive)
CCCCCC=CCC=CCCCCCCCCCCCC(=O)O [13(Z),16(Z)-Docosadienoic acid]	100	109	104 (inactive)	89.9 (inactive)
COc1cc2c(N3CCN(C(=O)Nc4ccc(OC(C)C)cc4)CC3)ncnc2cc1OCCCN1CCCCC1 [Tandutinib]	101	100	97.9 (inactive)	99.5 (inactive)
COc1cc2c(c(OC)c1OC)-c1c(cc(OC)c(OC)c1OC)CC(C)C(C)C2 (stereo not drawn) [R(+)-Schisandrin A]	105	103	91.6 (inactive)	94.9 (inactive)
CCCCCC=CCC(O)C=CC=CC=CC(O)CCCC(=O)O [5(S),12(S)-DIHETE all trans]	101	106	93.5 (inactive)	95 (inactive)
OCC1OC(n2cnc3c(NC4CC5CCC4C5)ncnc32)C(O)C1O (configuration not stated)	99.1	92.5	96.9 (inactive)	91.9 (inactive)
CN(C)CCCCSC(=N)N.Cl.Cl	99.3	106	93.8 (inactive)	102 (inactive)
CCNC1CC(C)S(=O)(=O)c2sc(S(N)(=O)=O)cc21.Cl (configuration not stated) [Dorzolamide.HCl]	97	87.9	100 (inactive)	95.5 (inactive)
OCC1OC(n2cnc3c(NCCc4ccccc4)ncnc32)C(O)C1O (configuration not stated) [N6-2-Phenylethyladenosine]	99.4	113	87.8 (inactive)	101 (inactive)
CC(C)(O)CCC(O)C(C)(O)C1CCC2(O)C3=CC(=O)C4CC(O)C(O)CC4(C)C3CCC12C (configuration not stated)	102	97	102 (inactive)	94.8 (inactive)
O=C(c1ccc(F)cc1)C1CCN(CCn2c(=O)[nH]c3ccccc3c2=O)CC1 [Ketanserin]	101	105	91.7 (inactive)	117 (inactive)
CCCCCC(O)C=CC1C(O)CC(O)C1CC(=O)CCC(=O)O (configuration not stated) [2,3-Dinor-6-keto-prostaglandin F1a]	103	114	88.8 (inactive)	101 (inactive)
CC(=O)N[C@@H](CS)C(=O)O [N-Acetyl-L-Cysteine]	98.1	115	109 (inactive)	118 (inactive)
NCC(O)c1ccc(O)c(O)c1.O=C(O)C(O)C(O)C(=O)O (stereo not drawn) [Norepinephrine-(+)-tartrate L (-)]	100	99.2	91.4 (inactive)	105 (inactive)
CCCCCCCCCCCCCCCC(O)C(CO)NC(=O)CCCCCCC (configuration not stated) [C8 Dihydroceramide]	100	104	97.1 (inactive)	108 (inactive)
Nc1ccn(C2CCC(CO)O2)c(=O)n1 (configuration not stated) ["2',3' - Dideoxycytidine"]	107	87.5	100 (inactive)	101 (inactive)
CCCCc1nc(Cl)c(CO)n1Cc1ccc(-c2ccccc2-c2nnn[n-]2)cc1.[K+] [Losartan potassium]	102	90.1	98.1 (inactive)	102 (inactive)
O=c1[nH]c2ccccc2c2ccccc12 [6(5H)-Phenanthridinone]	100	109	93.8 (inactive)	104 (inactive)
